# Measurements: the supplement of paper PMC6763611
# Test system: Plasmodium falciparum NF54
# Assay: growth inhibition relative to untreated control; higher = more inhibition
# Details: 5 µM; MM + chorismate end-products (CM screening medium); 72 h
# Procedure, shortened: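 Two media were used: minimal RPMI, and minimal RPMI carrying the chorismate end-products folate, pABA, pHBA, tyrosine, phenylalanine and tryptophan at 2.2 μM, 7.3 μM, 7.3 μM, 111 μM and 90 μM for the first five. In these media, P. falciparum NF54 ring stages (1% hematocrit, 1% parasitemia, 100 μL/well) were exposed in dark 96-well half-area plates to a single 5 μM or 1 μM test-compound dose for 72 h at 37 °C. Growth inhibition was then assessed with SYBR Green against untreated wells, subtracting background from uninfected erythrocytes.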
row,Compound,growth inhibition
1,CS(=O)(=O)c1ccc(C(=O)N(CC2CCCO2)c2nc3ccccc3s2)cc1[N+](=O)[O-] (stereo not drawn),72.3%
2,CN(C)CCNC(=O)N1CCCN(c2ncnc3cc(-c4ccccc4)sc23)CC1,> 100%
3,c1cc(C2=NCCN2)cc(-c2cc(-c3ccc(C4=NCCN4)cc3)no2)c1,97.8%
4,c1cncc(NCc2ccc(-c3cc4ccncc4cc3OC3CCNCC3)s2)c1,> 100%
5,CC(C(=O)N1CCCC1)N1CCN(S(=O)(=O)c2ccc(C(C)(C)C)cc2)CC1 (stereo not drawn),67.3%
6,COc1cc(C2=NCCN2)ccc1-n1cc(-c2cccc(C3=NCCN3)c2)nn1,66.5%
7,CC(C)NCC(=O)Nc1cccc(C(=O)Nc2cccc(C(F)(F)F)c2)c1,89.3%
8,O=S(=O)(c1ccc(Cl)cc1)N1CCN(C(=S)NCc2ccco2)CC1,94.3%
9,CN1CCN(c2cc(-c3ccc(F)cc3)nc(-c3ccncc3)n2)CC1,92.9%
10,CCN(CC)CCCN1CCN(C(=O)c2cccc(-c3noc(C(F)(F)F)n3)c2)CC1,95.3%
11,CCCCOC(=O)Nc1cc2nc(C3CCCCC3)[nH]c2cc1N1CCCC1,85.8%
12,CCN(CC)CCCCCCNc1cc(OC)cc2c(C)ccnc12,81.2%
13,CC(=O)Nc1ccc(-c2noc(CC3CCCN(Cc4cccc(F)c4C)C3)n2)cc1 (stereo not drawn),93.6%
14,CC(C)n1nc(-c2cc3c(Cl)cccc3[nH]2)c2c(N)ncnc21,57.9%
15,Cc1nnc(NC(=O)c2cn(-c3ccccc3)nc2-c2ccccc2C)o1,83.6%
16,O=C1Nc2ccc(Br)cc2C12NCCc1c2[nH]c2ccccc12 (stereo not drawn),95.9%
17,NCCCC(N)(C(=O)O)C(F)F (stereo not drawn),< 0%
18,CCCCc1ccc(NC(=O)Nc2ccc(O[C@H]3CCCC[C@@H]3N(C)c3ccccc3)c(F)c2)cc1,98.1%
19,COc1ccc(C2=NCCN2)cc1-c1cn(-c2cccc(C3=NCCN3)c2)nn1,> 100%
20,COc1cc(C2=NCCN2)ccc1-c1cn(-c2cccc(C3=NCCN3)c2)nn1,> 100%

row,Compound,growth inhibition
1,CCCCN(CCCC)c1c(C#N)cc(S(=O)(=O)Nc2ccccc2)cc1C#N,39.9%
2,Nc1ncnc2[nH]nc(Cc3cccc4ccccc34)c12,< 0%
3,Cc1cc(C)nc(-n2nc(C)cc2Nc2ccccc2)n1,69.8%
4,CC(C)C(NC(=O)Cc1cccc2ccccc12)C(=O)Nc1cccc(C#N)c1 (stereo not drawn),79.3%
5,FC(F)(F)c1cccc(-c2nc3c(NCc4ccncc4)nccc3[nH]2)c1,95.4%
6,O=C(Nc1nc(-c2ccccn2)cs1)c1cncn1-c1ccccc1,65%
7,Cc1cc(OCC(=O)Nc2ccc(C(C)C)cc2)n(C)c(=O)c1C#N,18.4%
8,COc1cncc(-c2cncc(N3CCN(c4ccncc4)CC3)n2)c1,97.4%
9,CCc1ccccc1-n1c(C)cn2c3c(=O)n(C(C(=O)OC)C(C)C)c(=O)n(C)c3nc12 (stereo not drawn),84.3%
10,COc1ccc(C2(C(=O)Nc3ccc(Br)cc3)CCCC2)cc1,< 0%
11,C[C@]1(COc2ccc(N3CCC(Oc4ccc(OC(F)(F)F)cc4)CC3)cc2)Cn2cc([N+](=O)[O-])nc2O1,21.9%
12,Cc1nn2c(=O)c3c([nH]c2c1-c1ccc(Cl)cc1)CCCC3,7.72%
13,COc1cccc(OCC(=O)c2ccc(Br)cc2)c1,< 0%
14,CC(C)c1ncc(-c2ccncc2)c([C@H]2CC[C@H](CNC(=O)c3cccnc3)CC2)n1,92.5%
15,CN1CCCN(C(c2ccccc2)c2ccc(Cl)cc2)CC1 (stereo not drawn),33.8%
16,O=C(NCc1cc(Cl)cc(Cl)c1)c1c(C(F)(F)F)nc2ccccn12,31.8%
17,Cc1ccc2[nH]c3c(NCCN(C)C)ncnc3c2c1,98.1%
18,O=C(C1CCN(c2nnnn2-c2ccccc2)CC1)N1CCc2ccccc2C1,< 0%
19,Cn1ccnc1CNCCS(=O)(=O)c1cccc(Nc2ccc(-c3cccc(F)c3)cn2)c1,26.9%

# Same assay, conditions: 5 µM; minimal medium (MM); 72 h
row,Compound,growth inhibition
1,CS(=O)(=O)c1ccc(C(=O)N(CC2CCCO2)c2nc3ccccc3s2)cc1[N+](=O)[O-] (stereo not drawn),55.5%
2,CN(C)CCNC(=O)N1CCCN(c2ncnc3cc(-c4ccccc4)sc23)CC1,87%
3,c1cc(C2=NCCN2)cc(-c2cc(-c3ccc(C4=NCCN4)cc3)no2)c1,89.7%
4,c1cncc(NCc2ccc(-c3cc4ccncc4cc3OC3CCNCC3)s2)c1,84.2%
5,CC(C(=O)N1CCCC1)N1CCN(S(=O)(=O)c2ccc(C(C)(C)C)cc2)CC1 (stereo not drawn),33.4%
6,COc1cc(C2=NCCN2)ccc1-n1cc(-c2cccc(C3=NCCN3)c2)nn1,19.2%
7,CC(C)NCC(=O)Nc1cccc(C(=O)Nc2cccc(C(F)(F)F)c2)c1,97.4%
8,O=S(=O)(c1ccc(Cl)cc1)N1CCN(C(=S)NCc2ccco2)CC1,92.6%
9,CN1CCN(c2cc(-c3ccc(F)cc3)nc(-c3ccncc3)n2)CC1,96.5%
10,CCN(CC)CCCN1CCN(C(=O)c2cccc(-c3noc(C(F)(F)F)n3)c2)CC1,87%
11,CCCCOC(=O)Nc1cc2nc(C3CCCCC3)[nH]c2cc1N1CCCC1,5.52%
12,CCN(CC)CCCCCCNc1cc(OC)cc2c(C)ccnc12,91.2%
13,CC(=O)Nc1ccc(-c2noc(CC3CCCN(Cc4cccc(F)c4C)C3)n2)cc1 (stereo not drawn),82%
14,CC(C)n1nc(-c2cc3c(Cl)cccc3[nH]2)c2c(N)ncnc21,15.9%
15,Cc1nnc(NC(=O)c2cn(-c3ccccc3)nc2-c2ccccc2C)o1,83.6%
16,O=C1Nc2ccc(Br)cc2C12NCCc1c2[nH]c2ccccc12 (stereo not drawn),87.5%
17,NCCCC(N)(C(=O)O)C(F)F (stereo not drawn),< 0%
18,CCCCc1ccc(NC(=O)Nc2ccc(O[C@H]3CCCC[C@@H]3N(C)c3ccccc3)c(F)c2)cc1,85.4%
19,COc1ccc(C2=NCCN2)cc1-c1cn(-c2cccc(C3=NCCN3)c2)nn1,91.6%
20,COc1cc(C2=NCCN2)ccc1-c1cn(-c2cccc(C3=NCCN3)c2)nn1,88.7%

row,Compound,growth inhibition
1,CCCCN(CCCC)c1c(C#N)cc(S(=O)(=O)Nc2ccccc2)cc1C#N,35.7%
2,Nc1ncnc2[nH]nc(Cc3cccc4ccccc34)c12,< 0%
3,Cc1cc(C)nc(-n2nc(C)cc2Nc2ccccc2)n1,34.2%
4,CC(C)C(NC(=O)Cc1cccc2ccccc12)C(=O)Nc1cccc(C#N)c1 (stereo not drawn),91%
5,FC(F)(F)c1cccc(-c2nc3c(NCc4ccncc4)nccc3[nH]2)c1,96%
6,O=C(Nc1nc(-c2ccccn2)cs1)c1cncn1-c1ccccc1,< 0%
7,Cc1cc(OCC(=O)Nc2ccc(C(C)C)cc2)n(C)c(=O)c1C#N,21%
8,COc1cncc(-c2cncc(N3CCN(c4ccncc4)CC3)n2)c1,89.1%
9,CCc1ccccc1-n1c(C)cn2c3c(=O)n(C(C(=O)OC)C(C)C)c(=O)n(C)c3nc12 (stereo not drawn),87.9%
10,COc1ccc(C2(C(=O)Nc3ccc(Br)cc3)CCCC2)cc1,2.98%
11,C[C@]1(COc2ccc(N3CCC(Oc4ccc(OC(F)(F)F)cc4)CC3)cc2)Cn2cc([N+](=O)[O-])nc2O1,9.3%
12,Cc1nn2c(=O)c3c([nH]c2c1-c1ccc(Cl)cc1)CCCC3,16.2%
13,COc1cccc(OCC(=O)c2ccc(Br)cc2)c1,< 0%
14,CC(C)c1ncc(-c2ccncc2)c([C@H]2CC[C@H](CNC(=O)c3cccnc3)CC2)n1,92%
15,CN1CCCN(C(c2ccccc2)c2ccc(Cl)cc2)CC1 (stereo not drawn),17.6%
16,O=C(NCc1cc(Cl)cc(Cl)c1)c1c(C(F)(F)F)nc2ccccn12,9.63%
17,Cc1ccc2[nH]c3c(NCCN(C)C)ncnc3c2c1,95.7%
18,O=C(C1CCN(c2nnnn2-c2ccccc2)CC1)N1CCc2ccccc2C1,< 0%
19,Cn1ccnc1CNCCS(=O)(=O)c1cccc(Nc2ccc(-c3cccc(F)c3)cn2)c1,3.75%
